Laboratory results as given in PubChem BioAssay AID488890 (Southern Research Specialized Biocontainment Screening …, 2010).
The campaign covered roughly 320,000 compounds. About 1,300 (0.41%) were called active. Another 3% or so got no clear call; they are omitted. The rule behind the calls is not given here. These entries were drawn from the full list. Measured potencies and affinities stand elsewhere.

Experiment: growth inhibition of non-replicating M. tuberculosis (AID 488890);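 note: plate controls were DMSO cells for no effect and high antibiotic wells for full effect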
Details: Mycobacterium tuberculosis non-replicating, at 25 µM, stronger effect = higher value

SMILES	inhibition
CCC(=O)N1c2ccc(S(=O)(=O)N3CCN(CC)CC3)cc2CC1C (configuration not stated)	-2.95%
Cc1nc2c(=O)oc3ccccc3c2n1-c1ccccc1	66.8%
Cn1c(C(F)(F)F)nc2c(=O)oc3ccccc3c21	71.2%
Cc1cc(Cl)c2oc(C(=O)N3CCN(c4cccc(C)n4)CC3)c(C)c2c1	22.3%
O=C(NN=C1CCCC1)c1ccccc1O	8.13%
CCOC(=O)N1CCC(=NNC(=O)c2cc3ccccc3cc2O)CC1	31.9%
N=c1n(Cc2ccccc2)c2ccccc2n1CC(O)c1ccco1 (configuration not stated)	2.91%
Cc1ccc(Cn2c(=N)n(CC(O)c3ccco3)c3ccccc32)cc1 (configuration not stated)	18.9%
CC1CCC/C(=C\Nc2ccc(O)cc2)C1=O (configuration not stated)	13.7%
CC1CCC/C(=C\Nc2ccc(C(=O)O)cc2)C1=O (configuration not stated)	-12.5%
O=C1c2cccc(OCC(=O)N3CCCc4ccccc43)c2CCN1Cc1cccnc1	15.4%
O=C(NC1CCCC1)c1cc(-c2ccccc2O)on1	4.68%
O=C(NC1CCCCC1)c1cc(-c2cccs2)on1	43.1%
CN(Cc1cccs1)C(=O)COC(=O)CNC(N)=O	2.55%
CCc1ccc(C(=O)c2cncc(Br)c2)cc1	70%
O=C(c1ccccc1)c1cncc(Br)c1	19%
Cc1ccc(C)n1-c1ccc(N2CCOCC2)c([N+](=O)[O-])c1	-3.61%
Cc1nn(C)c(C)c1NC(=S)Nc1ccc(S(=O)(=O)Nc2ncccn2)cc1	-12.7%
CCC/C=C(\CCC)C(NC(=O)CCc1ccccc1)c1ccc(C(F)(F)F)cc1 (configuration not stated)	-8.64%
Cc1cc(C(c2ccc(O)cc2)c2cc(C)c(O)cc2C)c(C)cc1O	19.6%
Cc1ccc(O)c(C)c1	-0.5%
CN(C)CCCn1c(-c2ccccc2)nc(=S)c2c1CCCC2	3.62%
CN(C)CCN1C(=O)C2C(C(=O)Nc3cc(Cl)cc(Cl)c3)C3C=CC2(O3)C1C(=O)NC1CCCCC1 (configuration not stated)	5.38%
COc1ccc(OCCCC(=O)OCC(=O)Nc2nnc(-c3ccccc3)o2)cc1	24.6%

SMILES	inhibition
CC(C)c1ccc(OCC(=O)NCCO)cc1	-10.9%
Cc1ccccc1N1CCN(Cc2ccc(Br)o2)CC1	35.5%
Cc1ccc(CN2CCN(c3ccccc3Cl)CC2)o1	-0.79%
Cc1ccccc1N1CCN(Cc2cc3c(cc2[N+](=O)[O-])OCO3)CC1	45.5%
Cc1cccc(N2CCN(Cc3ccoc3)CC2)c1C	11.8%
Clc1ccccc1N1CCN(Cc2ccc(Br)o2)CC1	19.6%
Cc1cccc(N2CCN(Cc3ccc(Br)o3)CC2)c1C	51.8%
CCOc1ccc(N=C2SCC(=O)N2CC)cc1	25.3%
O=C(Nc1cccc([N+](=O)[O-])c1)NC1CCS(=O)(=O)C1 (configuration not stated)	-1.42%
CSc1ccccc1NC(=O)CN(C)CC(=O)Nc1c(F)cccc1F	6.62%
O=C1c2cccc3cccc(c23)C(=O)N1CCCc1n[nH]c(=S)n1-c1ccccc1	-14.7%
C=CCN(C)NC(=O)Nc1ccccc1	6.98%
Cc1c(NC(=O)CCCCCN2C(=O)c3ccccc3C2=O)c(=O)n(-c2ccccc2)n1C	-3.66%
COc1cc(C(=O)N2CCC(NC(=O)C(Cc3ccccc3C)NC(C)=O)CC2)cc(OC)c1OC (configuration not stated)	3.5%
Cc1nc([N+](=O)[O-])c(Br)n1CC(=O)c1cccc([N+](=O)[O-])c1	68.4%
Cc1nc([N+](=O)[O-])cn1CC(=O)c1ccc(Cl)cc1	-12.5%
Cc1c(Br)c([N+](=O)[O-])nn1CC(=O)c1ccccc1	-6.01%
COC(=O)Cn1c(C)nc([N+](=O)[O-])c1Br	-5.82%
COc1ccc(OC)c(C(c2nnnn2CC2CCCO2)N2CCN(C)CC2)c1 (configuration not stated)	9.88%
COc1ccc(F)cc1S(=O)(=O)Nc1ccncc1	10.8%
N/C(COc1ncn(-c2ccccc2)n1)=N\S(=O)(=O)c1ccccc1	20.4%
CCOC(=O)C1CCCN(Cc2nc(N)nc(Nc3ccccc3)n2)C1 (configuration not stated)	42%
O=C(NC1CC1)c1nc2c(nnn2Cc2ccccc2Cl)c(=O)[nH]1	17.4%
O=C(NC1CCCC1)c1nc2c(nnn2Cc2ccccc2Cl)c(=O)[nH]1	79.4%

SMILES	inhibition
Cn1c(CCc2ccccc2)nnc1SCC(=O)N1CCCC1	-11.6%
N#CC(C#N)=c1ccc2c(c1)N1C(c3ccccc3)=CC(c3ccccc3)C3CCCCC31N=2 (configuration not stated)	-0.07%
O=C1NC2(CCCCC2)N=C1c1ccccc1	-21.1%
CC(C)(c1ccccc1)c1ccc(OCC(O)CN2CCCC2)cc1 (configuration not stated)	50%
CCOc1ccc(OCC(O)CNC2CCN(Cc3ccccc3)CC2)cc1 (configuration not stated)	35%
CC(C)(C)c1ccc(-n2ncc3c2CCCC3NC(=O)CN2CCOC2=O)cc1 (configuration not stated)	10.9%
COC(=O)Nc1ccc(S(=O)(=O)N2c3ccccc3CCC2C)cc1 (configuration not stated)	47.6%
Cc1ccc(S(=O)(=O)N2CCC(C(=O)OC(C)C(=O)N(C)c3ccccc3)CC2)cc1C (configuration not stated)	36%
CCCCOc1ccc(Cn2c(=O)oc3ccccc32)cc1	59%
CC(C)Oc1ccc(Cn2c(=O)oc3ccccc32)cc1	72%
CCSc1ncc(C)cc1[N+](=O)[O-]	-10.3%
O=C(c1cccs1)N1CCN(Cc2ccccn2)CC1	-6.8%
Cc1cccc(Cn2c(Cc3ccccc3)nc3ccccc32)c1	46.2%
COCCOc1cc(N)c(Cl)cc1Cl	10.4%
CCOC(=O)COc1cc(N2C(=O)CSCC2=O)c(Cl)cc1Cl	-8.36%
CN(C)/C=N/c1ncc(-c2ncc(C(F)(F)F)cc2Cl)cn1	-8.2%
CCn1nccc1C(=O)Nc1cccc(C)c1C	5.9%
COc1ccc(CC(C)CC(=O)Nc2ccc(OC)cc2)cc1 (configuration not stated)	49.1%
O=C1N=c2ccccc2=C1c1c(O)[nH]c2c(C(F)(F)F)cccc12	27.4%
O=C1N=c2ccccc2=C1c1[nH]c(=S)[nH]c1O	9.01%
CCn1c(O)c(C2=c3ccccc3=NC2=O)c2cc(Br)ccc21	73.8%
C=CCn1c(O)c(C2=c3ccccc3=NC2=O)sc1=Nc1ccc(O)cc1	30.7%
Cc1ccc2c(c1)c(C1=NC(=S)NC1=O)c(O)n2C	-2.45%
C=CCn1c(O)c(N=O)c2ccccc21	-1.03%

SMILES	inhibition
CC(C(=O)N1CCN=C1c1ccccc1)N1C(=O)c2ccccc2C1=O (configuration not stated)	-7.08%
O=C(CN1C(=O)NC2(CCCCC2)C1=O)Nc1ccc(Cl)cc1	-0.81%
C/C(=N/NC(=O)CCC(=O)Nc1ccc(Br)cc1)c1ccc(Br)cc1	-21.4%
O=C(NCc1ccccc1)c1ccco1	64.3%
O=C(NNC(=O)c1ccco1)c1ccccc1	-6.91%
Cc1ccc(/C=C2\SC(=S)N(CCC(=O)NCCCN3CCOCC3)C2=O)cc1	8.18%
CCOc1ccc(C(=O)c2cc([N+](=O)[O-])ccc2Cl)cc1	6.56%
O=C(c1ccc(S(=O)(=O)Nc2ccccc2)cc1)N1CCC1	-11.7%
CCCNC1=C(C)C(=O)C2=C(C1=O)C(COC(N)=O)[C@]1(OC)C3NC3CN21 (some centres not stated)	55.1%
COc1ccc(CCNC(=O)c2cc3cccc(OC)c3oc2=O)cc1OC	0.35%
CCN(CC)c1ccc2cc(C(N)=O)c(=N)oc2c1	31.1%
COc1cccc2cc(C(=O)NCc3ccc(Cl)cc3)c(=O)oc12	57.8%
CCN(CC)c1ccc2cc(C(C)=O)c(=O)oc2c1	3.33%
Cn1c(=O)c(=O)n(C)c2cc(S(=O)(=O)N3CCN(Cc4ccccc4)CC3)ccc21	5.19%
Nc1nc(-c2ccc3ccccc3c2)c(C2(O)C(=O)Nc3c(Br)cc(F)cc32)s1 (configuration not stated)	0.16%
COc1ccc(Cl)cc1NC(=O)CSc1nc(=O)n(CCN(C)C)c2c1CCCC2	16.1%
Clc1ccccc1N/N=C/c1ccc2c(c1)OCO2	28.4%
CC(=O)N(C1=C(N)C(=O)c2ccccc2C1=O)c1ccccc1	4.83%
CN(CC(=O)NCCc1ccc(F)cc1)Cc1ccccc1	20.9%
CC(CCc1ccccc1)NC(=O)CN(C)Cc1ccc(F)cc1 (configuration not stated)	18%
CCC(=O)N(C1=C(NC(C)C)C(=O)c2ccccc2C1=O)C(C)C	8.66%
COC(=O)/C(=C/c1c[nH]c2ccccc12)[N+](=O)[O-]	9.02%
COc1ccc2cc(Br)ccc2c1CC(=O)NCC1CCCO1 (configuration not stated)	14.2%
O=S(=O)(c1ccc2c(c1)OCCO2)N1CCN(S(=O)(=O)c2ccco2)CC1	16.7%

SMILES	inhibition
c1ccc(CSc2ccc(-c3ccccn3)nn2)nc1	36.2%
c1ccc(-c2ccc(SCc3cccnc3)nn2)nc1	63.6%
CCOC(=O)/C=C/C(=O)OCC(=O)Nc1ccc(Cl)cn1	0.76%
CS(=O)(=O)c1cnc(-c2ccccc2)nc1Oc1ccc(Cl)cc1	-7.01%
O=P(O)(CCc1ccncc1)CN1CCCCC1	-7.55%
COc1ccc2nc(C)cc(NCc3ccc(F)cc3)c2c1	38.9%
COc1ccc(Nc2cc(C)nc3ccccc23)cc1	36.9%
COc1ccccc1/C=N/Nc1cc(C)nc2ccc(C)cc12	-9.66%
COc1ccc(Nc2cc(C)nc3ccc(OC)cc23)cc1	41.2%
Cc1cc(N/N=C/c2ccc(N(C)C)cc2)c2ccccc2n1	-1.58%
COc1cccc2c(N/N=C/c3ccccc3)cc(C)nc12	3.67%
COc1ccc(C(=O)COC(=O)C(CCSC)NC(=O)COc2ccccc2)c(OC)c1 (configuration not stated)	30.9%
COc1ccccc1OCC(=O)NCc1n[nH]c(=O)c2ccccc12	-15.2%
O=C(COc1cccc2c1CCN(Cc1ccccc1)C2=O)N1CCCCC1	10.8%
CCCC(=O)C1=C(O)C(C(=O)OC)C(C)(C)CC1=NCCc1ccc(OC)c(OC)c1 (configuration not stated)	19%
CCOc1ccc(-c2csc(NC(=O)CSCC(=O)O)n2)c2ccccc12	11.9%
Cc1cccc(N/C(N)=N/c2nc(CSc3ccc(Cl)cc3)cc(=O)[nH]2)c1	-0.84%
CN(Cc1ccc(F)cc1)C(=O)C(Cc1ccccc1)NC(=O)c1ccccc1 (configuration not stated)	-6.89%
COc1ccc(Cc2nnc(NC(=O)c3ccc(C)cc3)s2)cc1OC	-7.61%
CC(C)c1ccc(C2/C(=C(/O)c3ccccc3)C(=O)C(=O)N2CCCN2CCOCC2)cc1 (configuration not stated)	3.66%
Cc1ccc(S(=O)(=O)NC(CC(C)C)C(=O)Nc2ccncc2)cc1 (configuration not stated)	0.09%
